LDHA inh – inhibitors of human lactate dehydrogenase A; P00338; purified LDHA, NADH/diaphorase-resazurin fluorescence; active compounds read low; activity change, % (values are at about 110 or 230 µM); actives 0.15% (n = 480,000); AID 1347041; in the data active = activity change below about -30%; inconclusive = mostly about -25% to -30%;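 also: plate controls were DMSO wells for no effect and wells without enzyme for full effect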
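Remaining NADH was detected by diaphorase (0.133 mg/mL) converting 37 µM resazurin to fluorescent resorufin, read at 0 and 20 minutes. The preceding 5-minute room-temperature reaction used 2 nM LDHA, 0.2 mM sodium pyruvate and 0.06 mM NADH at pH 7.4.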
ATXN2 expr inh – inhibitors of ATXN2 expression | HEK-293 ATXN2-luciferase reporter, luminescence, 24 h | Potency, µM (highest dose often 57 µM), inactives show at the highest dose activity change, negative = inhibition, most hits filed as inhibitors | actives 0.72% (n = 360,000); also: potency is read from the fitted curve at half-maximal effect; % is scaled to controls: 0 for no effect and ±100 for the full control effect; nearly all actives have a fitted effect of over 55% in size
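qHTS (up to 57 uM final) was run with 24 h compound exposure of reporter cells at 37 °C. Each well was multiplexed: SteadyGlo luminescence measured ATXN2-luciferase expression after a fluorogenic Gly-Phe-AFC viability readout (25 uM final).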
IDH1 R132H inh – inhibitors of human mutant IDH1 R132H; Potency, µM (highest dose often 76.6 µM), inactives show at the top dose activity change, negative = inhibition, actives largely listed as inhibitors; O75874; IDH1-R132H enzyme, NADPH consumption, diaphorase/resazurin fluorescence; actives 0.093% (n = 390,000); AID 602179; also: potency is read from the fitted curve at half-maximal effect; % is scaled to controls: 0 for no effect and ±100 for the full control effect; nearly all actives have a fitted effect of over 65% in size
Target sequence (O75874 whole entry R132H, stated change not applied): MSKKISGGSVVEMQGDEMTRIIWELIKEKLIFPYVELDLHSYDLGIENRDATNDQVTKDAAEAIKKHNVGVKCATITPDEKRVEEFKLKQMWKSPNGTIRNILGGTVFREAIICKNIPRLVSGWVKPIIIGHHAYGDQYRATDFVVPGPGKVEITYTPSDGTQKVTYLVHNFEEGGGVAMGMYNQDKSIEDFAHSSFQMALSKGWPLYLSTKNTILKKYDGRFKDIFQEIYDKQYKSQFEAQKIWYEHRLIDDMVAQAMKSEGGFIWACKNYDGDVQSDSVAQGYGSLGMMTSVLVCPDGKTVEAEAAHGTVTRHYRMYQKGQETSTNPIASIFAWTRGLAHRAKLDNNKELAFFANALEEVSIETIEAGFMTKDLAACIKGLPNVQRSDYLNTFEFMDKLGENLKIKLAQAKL
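IDH1-R132H (0.5 ug/mL dispensed) in pH 7.5 Tris buffer was preincubated 30 min with compound, then given a substrate mix of 0.016 mM NADPH and 2 mM alpha-KG for 80 min at room temperature; remaining NADPH was read by diaphorase/resazurin fluorescence.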
HepG2 tox – counter-screen for TGF-b inhibitors: cytotoxicity in HepG2 cells; Potency, µM (series often up to 46.1 µM), inactives show at the top dose activity change, negative = cytotoxicity, most hits filed as cytotoxic; HepG2 CAGA-GFP viability, ATP luminescence, 18 h; AID 588856; actives 0.76% (n = 410,000); also: potency is read from the fitted curve at half-maximal effect
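HepG2 CAGA-GFP cells (1000/well, DMEM with 1% FBS) received compound, then TGF-beta at 500 pg/mL final, and were incubated 18 hours at 37 degrees C. Viability was read by CellTiter-Glo luminescence. Media-only wells were set as complete cell-killing and DMSO as no toxicity.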
TGFb SMAD3 inh – TGF-b pathway inhibition; HepG2 CAGA-GFP TGF-b/SMAD3 reporter, GFP fluorescence, 18 h; TGF-beta stimulated, 500 pg/mL final; Potency, µM (titrated, usually from 46.1 µM), for inactives: top-dose activity, negative = inhibition, actives largely listed as inhibitors; actives 1.2% (n = 410,000); AID 588855; also: potency is read from the fitted curve at half-maximal effect; % is scaled to controls: 0 for no effect and ±100 for the full control effect; nearly all actives have a fitted effect of over 65% in size
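TGF-beta reporter screen: HEPG2 CAGA-GFP, 1% FBS, 500 pg/mL TGF-beta final, 18 h; per-cell GFP summed per well; curves fitted and categorized by class.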
ATXN viability – reduces viability in counter-screen for ATXN expression inhibitors | S2 cells (HEK-293 line with an ATXN2-luciferase reporter) viability, CellTiter-Fluor protease fluorescence, 24 h | actives 0.49% (n = 400,000) | Potency, µM (top dose mostly 56.7 µM), hits mostly cytotoxic; also: potency is read from the fitted curve at half-maximal effect; nearly all actives have a fitted effect of over 40% in size
* = called active by the depositor; i = inactive; ? = inconclusive; / = not tested or not shown; [ ] = dose if it differs, or a comment. Compounds with a hit are over-represented: about 2.2% of the library has one in this group of screens. Unless noted, calls follow the shape of the dose curve; as a rule, active = well fitted curve in the direction sought with a large enough effect; inconclusive = small, poorly fitted or top-dose-only effect, or another doubt; inactive = no such curve, though single readings can be large; an effect the other way counts as inactive or inconclusive.

SMILES	LDHA inh	ATXN2 expr inh	IDH1 R132H inh	HepG2 tox	TGFb SMAD3 inh	ATXN viability
Cc1cc(C)c(S(=O)(=O)Nc2ccccn2)c(C)c1	-6	/	-9%	13%	25%	i
Oc1ccc(N=Nc2ccc3c(c2)OCCO3)c2cccnc12	17	?	15%	1%	4%	10µM*
FC(F)C(F)(F)Oc1cccc(Nc2nccn3c(-c4cc(C(F)(F)F)cc(C(F)(F)F)c4)cnc23)c1	-21	3%	/	-23%	5%	i
COC(=O)C1=C(C(=O)c2ccccc2)C(c2cccs2)n2nnnc2N1 (centres undefined)	-3	15%	5%	2%	0%	i
CNC(=O)[C@H](CC1=CN=C2C=CCC=C12)NC(=O)[C@@H](CC(=O)NO)CC(C)C	/	0.017µM*	/	/	/	/
Cc1ccc(C(=O)Nc2ccc3c(c2)OCCO3)cc1	-2	13µM*	16%	-26%	17%	i
CSc1cccc(-n2nnc(-c3nsc(NC(=O)c4cccs4)n3)c2C)c1	-2	/	12%	-57%	?	/
CCO[C@H]1OC(C(=O)NCc2ccccc2)=C[C@@H](c2ccccc2)[C@@H]1CCCO	-2	-4%	3%	0%	-8%	?
Cc1nc(-c2cccc(NC(=O)Nc3ccc([N+](=O)[O-])cc3)c2)no1	-6	13µM*	5%	-56%	?	i
O=C1/C(=C/c2ccc([N+](=O)[O-])cc2)C=C(c2ccccc2)N1c1ccc(O)cc1	0	20µM*	3%	-9%	9%	?
O=C1C2C(c3ccccc3)CC=CC2[C@H](c2ccc3ccccc3c2)N1Cc1ccccc1 (some centres undefined)	-6	0%	-9%	-8%	1%	?
Cc1cnc(NC(=O)CCc2ncc(-c3ccc(CC(C)C)cc3)o2)s1	7	/	/	/	/	/
Cc1ccc(C(=O)CC(=O)c2ccc(C(C)(C)C)cc2)cc1	-5	10%	9%	-7%	-3%	i
O=C(NCCn1cc(SCc2ccc(F)cc2)c2ccccc21)c1cccs1	-5	?	-4%	-22%	11µM*	?
Cc1ccc(C(=O)N2CCCC(Nc3cccc(F)c3)C2)cc1N1CCNC1=O (centres undefined)	-3	5%	7%	-14%	2%	?
O=C(COc1cc(O)c2c(=O)cc(-c3ccccc3)oc2c1)c1cccc([N+](=O)[O-])c1	-4	-20%	3%	13%	-3%	i
O=C(CCl)Nc1cccc(S(=O)(=O)NC2=NCCC2)c1	-5	/	2%	14µM*	11µM*	/
C[C@@H](c1ccccc1)N1C[C@H](COCc2ccccc2)Oc2cc(N3CC[C@H](O)C3)ccc2S1(=O)=O	4	-30%	/	/	/	?
CN(C)CC(O)COC(c1ccc(Cl)cc1)c1ccc(Cl)cc1 (centres undefined)	1	?	6%	16µM*	?	?
Cc1ccccc1C(=O)N1CCN(c2ccc(NC(=S)NC(=O)c3ccco3)cc2)CC1	4	/	3%	-24%	?	14µM*
CC(=O)c1cccc(NC(=O)Cn2c(C)c3cnn(-c4ccccc4)c(=O)c3c2C)c1	-7	-6%	2%	-12%	?	i
Cc1ccc(S(=O)(=O)N2CCCC2C(=O)Oc2ccccc2)cc1 (centres undefined)	-2	-2%	3%	2%	5%	i
CCOc1ccc(N(CC(=O)Nc2cccc(N(C)S(C)(=O)=O)c2)S(=O)(=O)c2ccccc2)cc1	2	-21%	7%	-34%	?	i
CCCCCCC(=O)NNC(=O)NCCCC	-1	/	/	/	/	/
CC(C)(C)C1=CC(=Nc2ccccc2N)C=C(C(C)(C)C)C1=O	14	14%	0%	-50%	?	i
SMILES	LDHA inh	ATXN2 expr inh	IDH1 R132H inh	HepG2 tox	TGFb SMAD3 inh	ATXN viability
COc1cccc(NC(=O)CN(C)C(=O)[C@@H]2CCCN2C(=O)c2cccs2)c1	-3	/	-1%	-5%	8%	/
COc1cc2c(cc1OC)C(c1ccc(C)cc1)NC(=O)C2 (centres undefined)	3	22%	-6%	-23%	0%	i
COc1ccc(-c2ccc(NC(=O)c3ccco3)cc2)nn1	-9	?	2%	5µM*	-11%	i
Cc1ccc(CNc2ccc(N3CCOCC3)cc2)cc1	23	12%	18%	-14%	-1%	i
COc1cc(CN2c3ccc(Br)cc3C(=O)CS2(=O)=O)cc(OC)c1	/	/	/	-59%	11µM*	/
Cc1[nH]c2ccccc2c1C(=O)O	18	/	/	/	/	/
S=C(NN=C1CCC(c2ccccc2)CC1)NC1CCCCC1 (centres undefined)	-2	/	/	/	/	/
CC(C)(C)c1ccc(Oc2ccc(NC(=O)c3ccco3)cn2)cc1	1	/	5%	-60%	11µM*	?
Clc1ccc(-c2nc(CN3CCCC3c3cccs3)co2)cc1 (centres undefined)	4	/	/	/	/	/
COc1ccc(-c2nn(-c3cccc([N+](=O)[O-])c3)c3c2cnc2cc4c(cc23)OCO4)cc1	-6	4%	0%	8%	40%	i
COC(=O)N1C(=O)[C@](c2ccc(Cl)cc2)(C(C)C)N1C(=O)OC	4	?	12%	16µM*	?	32µM*
O=c1[nH]c(=O)n(Cc2ccccc2)c2nc(-c3ccc(Oc4ccc(F)cc4)c([N+](=O)[O-])c3)n(CCO)c12	-1	?	7%	-54%	13µM*	?
O=C(OCC12CC3CC(CC(C3)C1)C2)c1ccc(NCc2cc(O)ccc2O)cc1	18	10µM*	-11%	11µM*	?	13µM*
O=C(CSc1nccn1-c1ccc(Cl)cc1)Nc1nc2ccccc2s1	-18	/	0%	-18%	-7%	/
O=C(Nc1ccc(N2CCOCC2)c(Cl)c1)c1c(F)c(F)c(F)c(F)c1F	1	13µM*	-3%	0%	-4%	i
